Screening results (PubChem)
SARS PLpro yeast = blocks SARS-CoV papain-like protease in a yeast assay. Potency, µM (series often up to 32.9 µM), without a hit: at the highest dose activity, positive = growth rescue, hits mostly activators. S. cerevisiae expressing SARS-CoV PLpro, growth rescue. hit rate 0.19% among 330,000; calls by dose curve; also: 0% is about no effect; nearly all actives have a fitted effect of over 55% in size
Sm TGR block = blocks Schistosoma mansoni thioredoxin glutathione reductase | Q962Y6 | purified TGR, DTNB reduction, TNB absorbance 405 nm | Potency, µM (doses to about 114 µM), for the others: at the top dose activity change, negative = inhibition, hits mostly inhibitors | hit rate 3% among 360,000 | AID 485364; also: % is scaled to controls: 0 for no effect and ±100 for the full control effect; nearly all actives have a fitted effect of over 60% in size
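TGR 20 nM + NADPH 100 uM (dispensed conc.), cpd preinc 15 min RT; start with NADPH (500 uM addition) then DTNB (15 mM addition). Kinetic TNB absorbance, 405 nm filter. Four-parameter Hill fit across titration.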
Pf growth 48h = inhibits P. falciparum growth in the first generation, 48 h; P. falciparum luciferase growth in erythrocytes, 48 h; Potency, µM (titrated, usually from 28.7 µM), for inactives: top-dose activity change, negative = inhibition, hits mostly inhibitors; hit rate 5.9% among 310,000; also: % is scaled to controls: 0 for no effect and ±100 for the full control effect
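Erythrocytes infected with P. falciparum carrying an integrated firefly luciferase reporter (2% hematocrit, 0.1% parasitemia final) were exposed to compounds in RPMI 1640 with 0.5% Albumax at 37 C, 5% CO2. Growth inhibition was scored as reduced luminescence.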
Pf growth 96h = P. falciparum growth inhibition at 96 hour, primary screen for plastid delayed-death inhibitors. hit rate 6.9% among 320,000. Potency, µM (titrated, usually from 28.7 µM), inactives show top-dose activity change, negative = inhibition, hits mostly inhibitors. P. falciparum luciferase reporter growth, 96 h; also: % is scaled to controls: 0 for no effect and ±100 for the full control effect
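Infected RBCs, 2% Hct / 0.05% parasitemia final; luciferase-reporter P. falciparum; cpd 96 h, 37 C, 5% CO2; luciferase detection reagent; luminescence.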
* = called active by the depositor; [ ] = dose if it differs, or a comment. Compounds with a hit are over-represented: about 12% of the library has one in this group of screens. Unless noted, calls follow the shape of the dose curve; as a rule, active = well fitted curve in the direction sought with a large enough effect; inconclusive = small, poorly fitted or top-dose-only effect, or another doubt; inactive = no such curve, though single readings can be large; an effect the other way counts as inactive or inconclusive. Potency is read from the fitted curve at half-maximal effect.

Results for CCOc1cc(C(=O)NC(C)C2CCCO2)cc(OCC)c1OCC (stereo unspecified) ?
SARS PLpro yeast: 0%; Sm TGR block: 4%; Pf growth 48h: 41%[1.15 µM]; Pf growth 96h: 12µM*

Results for CCc1ccc(OCC(=O)N2c3ccccc3CCc3ccccc32)cc1 ?
SARS PLpro yeast: -55%; Sm TGR block: 5%; Pf growth 48h: 9.3µM*; Pf growth 96h: inactive

What do the screens show for `CCOC(=O)N1CCc2c(sc3c2c(=O)n(-c2ccc(F)cc2)c(=O)n3CC(=O)c2ccc(Cl)cc2)C1`?
Sm TGR block: 0%

Results for COc1cccc(CNC(=O)Cc2c(C(=O)O)c(C)cn2C)c1 ?
Sm TGR block: 6%

How did Cc1cnc(C(=O)OCC(=O)Nc2cc(S(=O)(=O)N3CCOCC3)ccc2Cl)cn1 do in these assays?
SARS PLpro yeast: 3%

Results for O=C(Nc1ccc2c(c1)OCO2)c1c[nH]c(=O)n(-c2ccc(F)cc2)c1=O ?
SARS PLpro yeast: -6%; Sm TGR block: -9%; Pf growth 48h: inconclusive; Pf growth 96h: inconclusive

How did Oc1c(Cl)cc(Cl)cc1C1=NNC(c2ccc(Cl)cc2)C1 (stereo unspecified) do in these assays?
SARS PLpro yeast: -6%; Sm TGR block: 3.2µM*; Pf growth 48h: -7%; Pf growth 96h: -100%

Results for CCOc1c(Cl)cc(CNc2ccc(N3CCCC3)cc2)cc1OC ?
SARS PLpro yeast: -1%; Sm TGR block: 13µM*; Pf growth 48h: -27%; Pf growth 96h: 42%

What do the screens show for `COc1ccccc1NC(=O)c1cc2ccccc2o1`?
SARS PLpro yeast: -18%; Sm TGR block: -3%; Pf growth 48h: 122%; Pf growth 96h: 5.2µM*

What do the screens show for `CC(=O)N[C@@H](CC(=O)O)C(=O)N[C@@H](CCC(=O)O)C(=O)O`?
Pf growth 48h: inconclusive; Pf growth 96h: 4.3µM*

Results for CCC(=O)N1CCc2cc(Br)cc(S(=O)(=O)CCC(=O)Nc3cccc(CC)c3)c21 ?
Sm TGR block: 7%

What do the screens show for `Cc1ccc(NC(=O)C2CCCN(S(=O)(=O)c3ccc(C)cc3)C2)cc1` (stereo unspecified)?
Sm TGR block: 7%

Results for COc1ccc(C)cc1NC(=O)CSc1nc2ccccc2nc1N1CCOCC1 ?
Sm TGR block: 2%

What do the screens show for `CCOC(=O)c1sc(N2C(=O)C(O)=C(C(=O)c3ccco3)C2c2ccco2)nc1C` (stereo unspecified)?
SARS PLpro yeast: -2%; Sm TGR block: 25µM*; Pf growth 48h: -10%; Pf growth 96h: 5%

Results for O=C(N/N=C/C(Cl)=C\c1ccccc1)c1cccs1 ?
SARS PLpro yeast: -2%; Sm TGR block: 0%; Pf growth 48h: inconclusive; Pf growth 96h: 3.7µM*

What do the screens show for `O=[N+]([O-])c1ccc(/C=N/NC2=NS(=O)(=O)c3ccccc32)cc1`?
SARS PLpro yeast: 0%; Sm TGR block: 5%; Pf growth 48h: 32%; Pf growth 96h: -7%

Results for Cc1cccc(N(C)C(=O)CCS(=O)(=O)c2ccc3c(c2)oc(=O)n3C)c1 ?
Sm TGR block: 40µM*

How did COC(=O)c1ccc(NS(=O)(=O)c2ccc3[nH]c(=O)oc3c2)cc1 do in these assays?
SARS PLpro yeast: 1%; Sm TGR block: 0%; Pf growth 48h: -1%; Pf growth 96h: 24%

Results for CCOP(=O)(OCC)c1nc(/C=C/c2ccccc2)oc1NCc1ccc(OC)cc1 ?
SARS PLpro yeast: -14%; Sm TGR block: inconclusive; Pf growth 96h: inconclusive

Results for c1cncc(Nc2nc(-c3cccs3)cs2)c1 ?
SARS PLpro yeast: -18%; Sm TGR block: 0%; Pf growth 48h: 2%; Pf growth 96h: 2.9µM*

How did COc1ccc(CNC(=O)CCCN2C(=O)c3cccnc3Oc3ccc(Cl)cc32)cc1 do in these assays?
Sm TGR block: 3%

What do the screens show for `CC1CCCCN1C(=O)c1ccccc1NC(=O)c1ccco1` (stereo unspecified)?
SARS PLpro yeast: -3%; Sm TGR block: -23%; Pf growth 48h: 4%; Pf growth 96h: 10µM*

How did CCOC(=O)Cn1c(=O)oc2cc(S(=O)(=O)NCc3ccccn3)ccc21 do in these assays?
SARS PLpro yeast: 2%; Sm TGR block: -23%; Pf growth 96h: 12µM*

Results for CCN(CC)C(=O)c1ccc(-c2nnc(Nc3ccc(C(=O)N(C)C)cc3)c3ccccc23)cc1 ?
SARS PLpro yeast: -9%; Sm TGR block: -3%; Pf growth 48h: 5.9µM*; Pf growth 96h: 8%

What do the screens show for `O=S(=O)(Nc1cc(Sc2cccc3cccnc23)c(O)c2ccccc12)c1ccccc1`?
SARS PLpro yeast: -15%; Sm TGR block: 3.5µM*; Pf growth 48h: 3.3µM*; Pf growth 96h: 243%

Results for C(=C\c1ccco1)/C1=NN(c2ccccc2)C(c2ccco2)C1 (stereo unspecified) ?
SARS PLpro yeast: -22%; Sm TGR block: 28µM*; Pf growth 48h: 9%; Pf growth 96h: inconclusive

How did CC1(C)CC(=O)C(C=Nc2ccc3cn[nH]c3c2)=C(O)C1 do in these assays?
SARS PLpro yeast: 4%; Sm TGR block: -22%; Pf growth 48h: 0%; Pf growth 96h: -8%

How did Oc1ccc(Cl)cc1C=Nc1ccc(Br)cc1 do in these assays?
SARS PLpro yeast: 5%; Sm TGR block: -22%; Pf growth 48h: 32%; Pf growth 96h: inconclusive

How did Cc1c(C)c2c(OCC(=O)NCc3cccnc3)cc3c(c2oc1=O)CCC(C)(C)O3 do in these assays?
SARS PLpro yeast: -1%; Sm TGR block: 9%; Pf growth 48h: -8%; Pf growth 96h: inconclusive

How did COc1ccccc1OCCNC(=O)c1cc(C2CC2)nc2c1cnn2C(C)C do in these assays?
SARS PLpro yeast: -16%; Sm TGR block: -2%; Pf growth 48h: inconclusive; Pf growth 96h: 10µM*

How did Cc1cc(Nc2ccc(C)c(F)c2)n2ncnc2n1 do in these assays?
SARS PLpro yeast: -5%; Sm TGR block: -8%; Pf growth 48h: 1.5µM*; Pf growth 96h: 34%

What do the screens show for `O=C(Cn1c(-c2ccccc2)noc1=O)NCc1ccccc1`?
SARS PLpro yeast: 8%; Sm TGR block: 30%; Pf growth 48h: inconclusive; Pf growth 96h: 1%

Results for FC(F)(F)c1nc2ccccc2nc1N/N=C/c1c(Cl)cccc1Cl ?
SARS PLpro yeast: -1%; Sm TGR block: 0%; Pf growth 48h: 9.3µM*; Pf growth 96h: -8%

What do the screens show for `Cc1ccc(NS(=O)(=O)c2c(C)nc3sccn3c2=O)c(Cl)c1`?
Sm TGR block: 3%

Results for CCOc1ccc(NC(=O)Cn2cc(C(=O)c3ccc(F)cc3)c(=O)c3cc4c(cc32)OCCO4)cc1 ?
Sm TGR block: -10%

What do the screens show for `CCOC(=O)C1CCCN(C2CC(=O)N(c3ccccc3)C2=O)C1` (stereo unspecified)?
SARS PLpro yeast: -5%; Sm TGR block: inconclusive; Pf growth 48h: 5%; Pf growth 96h: 53%

What do the screens show for `COc1ccc(NS(=O)(=O)c2cc(NC(=O)c3cc(=O)c4ccccc4o3)ccc2OC)cc1`?
SARS PLpro yeast: -1%; Sm TGR block: 9%; Pf growth 48h: 8.3µM*; Pf growth 96h: inconclusive
